# Experiments:
# Assay in all cases: SPOT peptide array binding signal intensity (averaged, normalized) (arbitrary units (background-subtracted, floor 0; scale differs between SH3 domains)); higher = stronger binding of the SH3 domain to the peptide
# AgAbp1 = target: AgAbp1
# Summary of the method: (§1)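 Detection of bound protein relied on anti-GST antibody, an HRP anti-mouse secondary and luminol, with imaging and quantification in Genespotter. The bound protein was GST-fused SH3 domains from four yeast species, incubated at 10 μg/ml overnight at 4°C in TBS-based blocking buffer on cellulose membranes carrying synthetic 15-mer peptides with cysteines replaced by serines. Binding signal is normalized, background-subtracted spot intensity averaged over replicates, in arbitrary units that differ between domains.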
# AgBbc1 = target: AgBbc1
# Summary of the method: as §1
# AgBem1-D1 = target: AgBem1-D1
# Summary of the method: as §1
# AgBzz1-D1 = target: AgBzz1-D1
# Summary of the method: as §1
# AgBzz1-D2 = target: AgBzz1-D2
# Summary of the method: as §1
# AgCyk3 = target: AgCyk3
# Summary of the method: as §1
# AgFus1 = target: AgFus1
# Summary of the method: as §1
# AgHof1 = target: AgHof1
# Summary of the method: as §1
# AgHse1 = target: AgHse1
# Summary of the method: as §1
# AgLsb1 = target: AgLsb1
# Summary of the method: as §1
# AgLsb4 = target: AgLsb4
# Summary of the method: as §1
# AgMyo5 = target: AgMyo5
# Summary of the method: as §1
# AgNbp2 = target: AgNbp2
# Summary of the method: as §1
# AgRvs167 = target: AgRvs167
# Summary of the method: as §1
# AgSho1 = target: AgSho1
# Summary of the method: as §1
# AgSla1-D1-D2 = target: AgSla1-D1-D2
# Summary of the method: as §1
# AgSla1-D3 = target: AgSla1-D3
# Summary of the method: as §1
# CaAbp1-D1 = target: CaAbp1-D1
# Summary of the method: as §1
# CaAbp1-D2 = target: CaAbp1-D2
# Summary of the method: as §1
# CaBbc1 = target: CaBbc1
# Summary of the method: as §1
# CaBem1-D1 = target: CaBem1-D1
# Summary of the method: as §1
# CaBzz1-D1 = target: CaBzz1-D1
# Summary of the method: as §1
# CaBzz1-D2 = target: CaBzz1-D2
# Summary of the method: as §1
# CaCyk3 = target: CaCyk3
# Summary of the method: as §1
# CaFus1 = target: CaFus1
# Summary of the method: as §1
# CaHof1 = target: CaHof1
# Summary of the method: as §1
# CaHse1 = target: CaHse1
# Summary of the method: as §1
# CaLsb1 = target: CaLsb1
# Summary of the method: as §1
# CaLsb4 = target: CaLsb4
# Summary of the method: as §1
# CaMyo5 = target: CaMyo5
# Summary of the method: as §1
# CaNbp2 = target: CaNbp2
# Summary of the method: as §1
# CaRvs167 = target: CaRvs167
# Summary of the method: as §1
# CaRvs167-3 = target: CaRvs167-3
# Summary of the method: as §1
# CaSho1 = target: CaSho1
# Summary of the method: as §1
# CaSla1-D1-D2 = target: CaSla1-D1-D2
# Summary of the method: as §1
# CaSla1-D3 = target: CaSla1-D3
# Summary of the method: as §1
# ScAbp1 = target: ScAbp1
# Summary of the method: as §1
# ScBbc1 = target: ScBbc1
# Summary of the method: as §1
# ScBem1-D1 = target: ScBem1-D1
# Summary of the method: as §1
# ScBzz1-D1 = target: ScBzz1-D1
# Summary of the method: as §1
# ScBzz1-D2 = target: ScBzz1-D2
# Summary of the method: as §1
# ScCyk3 = target: ScCyk3
# Summary of the method: as §1
# ScFus1 = target: ScFus1
# Summary of the method: as §1
# ScHof1 = target: ScHof1
# Summary of the method: as §1
# ScHse1 = target: ScHse1
# Summary of the method: as §1
# ScLsb1 = target: ScLsb1
# Summary of the method: as §1
# ScLsb2 = target: ScLsb2
# Summary of the method: as §1
# ScLsb3 = target: ScLsb3
# Summary of the method: as §1
# ScLsb4 = target: ScLsb4
# Summary of the method: as §1
# ScMyo3 = target: ScMyo3
# Summary of the method: as §1
# ScMyo5 = target: ScMyo5
# Summary of the method: as §1
# ScNbp2 = target: ScNbp2
# Summary of the method: as §1
# ScPex13 = target: ScPex13
# Summary of the method: as §1
# ScRvs167 = target: ScRvs167
# Summary of the method: as §1
# ScSho1 = target: ScSho1
# Summary of the method: as §1
# ScSla1-D1-D2 = target: ScSla1-D1-D2
# Summary of the method: as §1
# ScSla1-D3 = target: ScSla1-D3
# Summary of the method: as §1
# SpAbp1-D1 = target: SpAbp1-D1
# Summary of the method: as §1
# SpBbc1 = target: SpBbc1
# Summary of the method: as §1
# SpBzz1-D1 = target: SpBzz1-D1
# Summary of the method: as §1
# SpBzz1-D2 = target: SpBzz1-D2
# Summary of the method: as §1
# SpCyk3 = target: SpCyk3
# Summary of the method: as §1
# SpHof1 = target: SpHof1
# Summary of the method: as §1
# SpHof1-2 = target: SpHof1-2
# Summary of the method: as §1
# SpHof1-3 = target: SpHof1-3
# Summary of the method: as §1
# SpHse1 = target: SpHse1
# Summary of the method: as §1
# SpLsb1 = target: SpLsb1
# Summary of the method: as §1
# SpLsb4 = target: SpLsb4
# Summary of the method: as §1
# SpMyo1 = target: SpMyo1
# Summary of the method: as §1
# SpNbp2 = target: SpNbp2
# Summary of the method: as §1
# SpPex13 = target: SpPex13
# Summary of the method: as §1
# SpRvs167 = target: SpRvs167
# Summary of the method: as §1
# SpSla1-D1-D2 = target: SpSla1-D1-D2
# Summary of the method: as §1
# SpSla1-D3 = target: SpSla1-D3
# Summary of the method: as §1
binder,measurement,setting,value
RFKRHRLEFPFNESE,SPOT peptide array binding signal intensity,AgAbp1,154
same,SPOT peptide array binding signal intensity,AgBbc1,38.5
same,SPOT peptide array binding signal intensity,AgBem1-D1,120
same,SPOT peptide array binding signal intensity,AgBzz1-D1,58
same,SPOT peptide array binding signal intensity,AgBzz1-D2,71
same,SPOT peptide array binding signal intensity,AgCyk3,≤ 0
same,SPOT peptide array binding signal intensity,AgFus1,378
same,SPOT peptide array binding signal intensity,AgHof1,28
same,SPOT peptide array binding signal intensity,AgHse1,929
same,SPOT peptide array binding signal intensity,AgLsb1,1.5
same,SPOT peptide array binding signal intensity,AgLsb4,78
same,SPOT peptide array binding signal intensity,AgMyo5,0.75
same,SPOT peptide array binding signal intensity,AgNbp2,37
same,SPOT peptide array binding signal intensity,AgRvs167,5.33
same,SPOT peptide array binding signal intensity,AgSho1,46
same,SPOT peptide array binding signal intensity,AgSla1-D1-D2,98
same,SPOT peptide array binding signal intensity,AgSla1-D3,8
same,SPOT peptide array binding signal intensity,CaAbp1-D1,759
same,SPOT peptide array binding signal intensity,CaAbp1-D2,598
same,SPOT peptide array binding signal intensity,CaBbc1,107
same,SPOT peptide array binding signal intensity,CaBem1-D1,164
same,SPOT peptide array binding signal intensity,CaBzz1-D1,34.5
same,SPOT peptide array binding signal intensity,CaBzz1-D2,34.8
same,SPOT peptide array binding signal intensity,CaCyk3,3
same,SPOT peptide array binding signal intensity,CaFus1,608
same,SPOT peptide array binding signal intensity,CaHof1,1.5
same,SPOT peptide array binding signal intensity,CaHse1,16
same,SPOT peptide array binding signal intensity,CaLsb1,≤ 0
same,SPOT peptide array binding signal intensity,CaLsb4,31
same,SPOT peptide array binding signal intensity,CaMyo5,13.2
same,SPOT peptide array binding signal intensity,CaNbp2,342
same,SPOT peptide array binding signal intensity,CaRvs167,25.7
same,SPOT peptide array binding signal intensity,CaRvs167-3,211
same,SPOT peptide array binding signal intensity,CaSho1,939
same,SPOT peptide array binding signal intensity,CaSla1-D1-D2,7
same,SPOT peptide array binding signal intensity,CaSla1-D3,4
same,SPOT peptide array binding signal intensity,ScAbp1,236
same,SPOT peptide array binding signal intensity,ScBbc1,11.5
same,SPOT peptide array binding signal intensity,ScBem1-D1,52
same,SPOT peptide array binding signal intensity,ScBzz1-D1,12
same,SPOT peptide array binding signal intensity,ScBzz1-D2,1
same,SPOT peptide array binding signal intensity,ScCyk3,112
same,SPOT peptide array binding signal intensity,ScFus1,286
same,SPOT peptide array binding signal intensity,ScHof1,5.25
same,SPOT peptide array binding signal intensity,ScHse1,1570
same,SPOT peptide array binding signal intensity,ScLsb1,36.2
same,SPOT peptide array binding signal intensity,ScLsb2,3
same,SPOT peptide array binding signal intensity,ScLsb3,80
same,SPOT peptide array binding signal intensity,ScLsb4,≤ 0
same,SPOT peptide array binding signal intensity,ScMyo3,≤ 0
same,SPOT peptide array binding signal intensity,ScMyo5,3.5
same,SPOT peptide array binding signal intensity,ScNbp2,154
same,SPOT peptide array binding signal intensity,ScPex13,≤ 0
same,SPOT peptide array binding signal intensity,ScRvs167,25.3
same,SPOT peptide array binding signal intensity,ScSho1,756
same,SPOT peptide array binding signal intensity,ScSla1-D1-D2,358
same,SPOT peptide array binding signal intensity,ScSla1-D3,11.8
same,SPOT peptide array binding signal intensity,SpAbp1-D1,419
same,SPOT peptide array binding signal intensity,SpBbc1,2.5
same,SPOT peptide array binding signal intensity,SpBzz1-D1,127
same,SPOT peptide array binding signal intensity,SpBzz1-D2,≤ 0
same,SPOT peptide array binding signal intensity,SpCyk3,≤ 0
same,SPOT peptide array binding signal intensity,SpHof1,68.2
same,SPOT peptide array binding signal intensity,SpHof1-2,12.2
same,SPOT peptide array binding signal intensity,SpHof1-3,348
same,SPOT peptide array binding signal intensity,SpHse1,640
same,SPOT peptide array binding signal intensity,SpLsb1,10.8
same,SPOT peptide array binding signal intensity,SpLsb4,30.5
same,SPOT peptide array binding signal intensity,SpMyo1,0.5
same,SPOT peptide array binding signal intensity,SpNbp2,298
same,SPOT peptide array binding signal intensity,SpPex13,15
same,SPOT peptide array binding signal intensity,SpRvs167,22.5
same,SPOT peptide array binding signal intensity,SpSla1-D1-D2,≤ 0
same,SPOT peptide array binding signal intensity,SpSla1-D3,26

# Source: the supplement of paper PMC4466140
